This is an account of results in the supplement of paper PMC11417369.

Whole data set: some 25,000 sequences, median “ln(normalized median fluorescence intensity)” near 6.7, cut for the highest 2% near 10. Many of the other results were omitted from the sample, so the highest values are more common in it than they were.

The experiment concerns PfHDP1 homeodomain (GST-tagged). As to the kind of experiment: gcPBM binding intensity (ln(normalized median fluorescence intensity)); higher = stronger DNA binding. Summed up:
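In this array assay, P. falciparum DNA-binding domains with a GST tag, expressed in E. coli, were applied for 1 h to primer-extended double-stranded 36-bp intergenic genomic probes and negative controls on an Agilent 4 × 180k array. Bound protein was visualised with Alexa488 anti-GST antibody at 488 nm. Binding intensity is the highest Masliner-normalised natural-log median intensity across replicate spots of either probe orientation.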
For the sequence “TATTTTTATCAATTCACACATAAATATATTTATATG [CACACA_site5547]”, the “gcPBM binding intensity (ln)” value came to 6.57.

With “ATTTATATATCGCCCACACACATGTGATTATTTATA [CACACA_site6905]”, the “gcPBM binding intensity (ln)” value stood at 7.

For “TCGTGTGAAAATATTACACACATTTACTATAGTATC [CACACA_site7590]”, the “gcPBM binding intensity (ln)” value turned out to be 6.65.

With TTTTTTTTCTATGTGGTGCACATTATTTTTTTTTTT, the “gcPBM binding intensity (ln)” value is 9.27.

Consider TAATATAATGATGCAGTGCATATGTTAAAATGAAAA, for which the “gcPBM binding intensity (ln)” value was 8.68.

Take “TCGTATATGGATTTTGCACACAATTATAATTTAAAT [CACACA_site868]”: the “gcPBM binding intensity (ln)” value came to 10.8.

Regarding “TTTATTTTTGAAGTTGCACACACAAAAATAAAAAGT [CACACA_site8030]”, the “gcPBM binding intensity (ln)” value came to 8.92.

For the sequence “CTAAATTGTTAATAGAGTACATTTGTATAATATAAG [XGTACX_site594]”, the “gcPBM binding intensity (ln)” value was found to be 6.44.

With “AAGCCTTAAAAGGAAAGTACGTATATATATATATAT [XGTACX_site8559]”, the “gcPBM binding intensity (ln)” value worked out at 9.48.

Regarding “TATTAATAAATATGTTTACACACGAAAATACATTTT [CACACA_site1012]”, the “gcPBM binding intensity (ln)” value came to 6.35.

On to “TTATGATAATTTTGCACACACTTAGGAAAAATTATG [CACACA_site4949]”, for which the “gcPBM binding intensity (ln)” value came to 10.9.

On to “AATCTAATATAATGCACACATAAAAAAAAAATCAAA [CACACA_site2714]”, for which the “gcPBM binding intensity (ln)” value is 10.2.

On to TATATTTATATATTAGTGCACTTTTTGTTAATTTTT, for which the “gcPBM binding intensity (ln)” value was determined as 10.3.

“TCCTTATATTGGCACACACACACAATAAAATGAAAA [CACACA_site4715]”: the “gcPBM binding intensity (ln)” value stood at 7.07.

Turning to “ATAATAATATTATTTTGTACATATGTGCTTATTTAT [XGTACX_site5540]”, the “gcPBM binding intensity (ln)” value stood at 7.11.

For the sequence “AATTATGGGGAAAAGACACACATATATATATATATA [CACACA_site2589]”, the “gcPBM binding intensity (ln)” value was 9.35.

On to “ATATATATATAGTGCACACATATAAAATATATATAA [CACACA_site2745]”, for which the “gcPBM binding intensity (ln)” value worked out at 10.8.

As for “AAAAATAATGCACATATATATAATATGTATATGTAT [CACACA_negctrl_site443]”, the “gcPBM binding intensity (ln)” value is 11.1.

For the sequence “GTATATTAATAAACATGTACACAATTTATTTATATT [XGTACX_site1012]”, the “gcPBM binding intensity (ln)” value worked out at 6.6.

Take “TATCGAGCCATTTTTACATGCAATTATACATAATTT [TGCATGCA_site987]”: the “gcPBM binding intensity (ln)” value was 6.73.

“TATGTATGTTAGTGTGCACACATAAATATTATATAT [CACACA_site9121]”: the “gcPBM binding intensity (ln)” value is 11.1.

With “AAAAAAATAAGGTGCACACAAAAAAAAAAAAAAAAA [CACACA_site812]”, the “gcPBM binding intensity (ln)” value is 9.95.

Consider “CATATAGTAATATATACACACACTTGTCTTGTAAAA [CACACA_site8238]”, for which the “gcPBM binding intensity (ln)” value was 6.54.

With “CTTATGTGCATACCTACACACTTACAGATATATATA [CACACA_site5622]”, the “gcPBM binding intensity (ln)” value came to 9.61.

Regarding “GAAAAAAGGAAATAAAGAAAAAAAAAAATGAAATAT [XGTACX_negctrl_site318]”, the “gcPBM binding intensity (ln)” value is 6.22.

For the sequence “TTTTATTCCTTCTTTGCACACGTTTAAAAATATATA [CACACA_site2899]”, the “gcPBM binding intensity (ln)” value was 10.3.

“TGATTCACTATAGTAGTGCATATTATATATATATAT [GTGCAC_site9975]”: the “gcPBM binding intensity (ln)” value came out at 9.23.

As for “ATATATGCATATTATACACACATATGTATATACATT [CACACA_site965]”, the “gcPBM binding intensity (ln)” value came out at 7.81.

Take “GTATTTCTTTAATATACACACACCAAAACAAAAAAA [CACACA_site579]”: the “gcPBM binding intensity (ln)” value amounted to 6.98.

In the case of “AAAAGAAGATAATACAGTACAGAATAATATAAAATA [XGTACX_site5962]”, the “gcPBM binding intensity (ln)” value amounted to 6.51.

Consider “TTTTTTTTTTTTTATACACACATTAAAATAAAAAAG [CACACA_site3946]”, for which the “gcPBM binding intensity (ln)” value came to 6.74.

On to “GTATGTGTATGTGTATGTACATATGTATGTATAAAA [XGTACX_site8191]”, for which the “gcPBM binding intensity (ln)” value stood at 8.13.

As for “TCTTTTATGCACATTGAGTAAACAACATATTTTTAA [TGCATGCA_negctrl_site561]”, the “gcPBM binding intensity (ln)” value was found to be 10.9.

As for “AATGCTATCATTAATGCACACATTTAAACTTAATAT [CACACA_site5878]”, the “gcPBM binding intensity (ln)” value worked out at 10.6.

As for “TATATTAAAAAAAAATGTACACATATATATATATAT [XGTACX_site4524]”, the “gcPBM binding intensity (ln)” value worked out at 9.21.

Consider GCGTGTGTACAATGAGTGCATATCTAAAGGGAAGAT, for which the “gcPBM binding intensity (ln)” value came out at 9.43.

Turning to “TATTTTGTATTCATTTGTCACATATAATAGATAGGA [TGCATGCA_negctrl_site9]”, the “gcPBM binding intensity (ln)” value was found to be 6.82.

Regarding “ATTAAATGTATGACTTGTACATAAAATAAAAAAAAA [XGTACX_site6555]”, the “gcPBM binding intensity (ln)” value amounted to 6.56.

Regarding “TGTGTGTGTATATGTGTGCACATATAAAATAGAAGA [GTGCAC_site9714]”, the “gcPBM binding intensity (ln)” value was 10.5.

Regarding “AGAATAAATATGCACACATGCATATATTTTTACACT [TGCATGCA_site893]”, the “gcPBM binding intensity (ln)” value was 10.3.

With “AAATATTTATAAATTGCACACAAATAATAACATTAT [CACACA_site8737]”, the “gcPBM binding intensity (ln)” value stood at 10.2.

Regarding “ATAACCTAATAATACACACACATGAATATATATAAT [CACACA_site4689]”, the “gcPBM binding intensity (ln)” value came out at 7.17.

In the case of “TTTTTTTAACGGTGTGCACACAATATACAGAAAAAA [CACACA_site1415]”, the “gcPBM binding intensity (ln)” value amounted to 11.1.

For the sequence “AAAATGTGCATATTTGCACACTTCAATATATATATA [CACACA_site1791]”, the “gcPBM binding intensity (ln)” value was 11.2.

Take “AAAATTAATGTTGGTTGTACAAAAATTAAATATGGT [XGTACX_site66]”: the “gcPBM binding intensity (ln)” value worked out at 6.85.

As to “TGAATGCTTTTATGCACACGTACAAAAATATTATAT [CACACA_site2668]”, the “gcPBM binding intensity (ln)” value was 10.4.

As for “AGTGCATAATATTTATGTACGTATCACATATATTTT [XGTACX_site5166]”, the “gcPBM binding intensity (ln)” value was 10.7.

As to “ATATATATATTTATATGTACATAATATAAAATTTCT [XGTACX_site3720]”, the “gcPBM binding intensity (ln)” value was determined as 7.7.

In the case of “AAATACTGTAAAAAAGCATGCCACTAATAATAATTA [TGCATGCA_site759]”, the “gcPBM binding intensity (ln)” value is 6.33.

Regarding “AAACAATTATTATATTGTACATATATTACATTATTA [XGTACX_site1089]”, the “gcPBM binding intensity (ln)” value was 6.23.

As for “ATTATATATATATATACACACACACCCTAAAAATAT [CACACA_site8463]”, the “gcPBM binding intensity (ln)” value is 7.22.

For the sequence “TATTTATATGTATATACATGCACATATATATGAAAC [TGCATGCA_site1005]”, the “gcPBM binding intensity (ln)” value came out at 8.8.

For “AAATAATATAAATACACACACACATATATAAATACA [CACACA_site4465]”, the “gcPBM binding intensity (ln)” value came to 7.06.

Turning to “ATAAAATATAGGTATGCACACACATATACTTCTGTG [CACACA_site8398]”, the “gcPBM binding intensity (ln)” value turned out to be 8.84.

As to “TTTCTAATTCTTAGTGGTACACAGTTCTGCTGATAT [XGTACX_site2391]”, the “gcPBM binding intensity (ln)” value amounted to 6.09.

In the case of “TTGTATTATATTGTATTATGTTTAAATGAAAAAAAA [CACACA_negctrl_site662]”, the “gcPBM binding intensity (ln)” value is 6.46.

Take “TATAATAAATCATATGCATGTTGAAAAAAAAAAAAA [TGCATGCA_site923]”: the “gcPBM binding intensity (ln)” value turned out to be 6.46.

Regarding “CAAAAGGATATGCACACACACACACGGATATTTATA [CACACA_site7099]”, the “gcPBM binding intensity (ln)” value came to 10.1.

Consider “AAAGTAAATTTAAGCACACACAACGAATTTTTATAC [CACACA_site1959]”, for which the “gcPBM binding intensity (ln)” value was 6.84.

For “AAGGAGAAATATTGCACACGTGCAAAATGGTATGAG [CACACA_site259]”, the “gcPBM binding intensity (ln)” value was found to be 10.8.

As for “TGTGCTCAAAATTATGCACACACCTAAAATTAATTT [CACACA_site8950]”, the “gcPBM binding intensity (ln)” value came out at 10.7.

In the case of “CCTCTTAATATGTGCACACTAAATTATAACATAATT [CACACA_site3259]”, the “gcPBM binding intensity (ln)” value worked out at 11.3.

“ATATTATATATATGTGCACACAAAAGATATATATAT [CACACA_site2125]”: the “gcPBM binding intensity (ln)” value is 10.5.

Consider “ATATGGATTATACATACATGCATACATACATACATA [TGCATGCA_site475]”, for which the “gcPBM binding intensity (ln)” value came out at 6.58.

“GAGTATATTTATATTGCACACAATTTTTTTATTTTT [CACACA_site2644]”: the “gcPBM binding intensity (ln)” value is 10.5.

“TATATATTTCGGTGTGCACACTTTTTATTTTTATCC [CACACA_site1726]”: the “gcPBM binding intensity (ln)” value was determined as 10.7.

As for “TATATTAAACTTTGCACACATAATTTAACTACAAAG [CACACA_site3441]”, the “gcPBM binding intensity (ln)” value worked out at 10.5.

Turning to “TAAATTATAACGTGCACACATATTTAAAATGAAATG [CACACA_site2820]”, the “gcPBM binding intensity (ln)” value amounted to 10.
